In PubChem BioAssay AID1159580 (chemical genetic matrix, 2015):
Several values for one entry are separate records, joined by “and”; a condition that tells them apart may be missing. Identical values can stand only once. Screen size: about 5,500 compounds; about 2,000 (36%) were called active. Inconclusive results (about 18%) are left out. Rule as the data show it: active = normalized growth mostly below about 0.91 (no sharp cut-off); inconclusive = no clear call, values can overlap the other calls; inactive = mostly above about 0.92. Some of the results follow.

Experiment: chemical genetic growth profiling, strain panel (AID 1159580);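 also: tested at 20 µM; growth read once vehicle control cultures reached saturation at 30 °C; 1 = growth at the plate median or of vehicle wells; lower values mean less growth of the strain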
Conditions: S. cerevisiae deletion strains, growth OD

Measured: normalized growth

CC(=O)O[C@H]1CC[C@@]2(C)C(C[C@@H](OC(C)=O)[C@]3(C)C2CC[C@@]2(C)[C@H](c4ccoc4)OC(=O)[C@H]4O[C@]423)C1(C)C (some centres not stated)
inactive: locus YAL013W, strain DEP1, stronger effect = lower value 0.993 | locus YAL021C, strain ccr4, stronger effect = lower value 1.01 | locus YAL026C, strain drs2, stronger effect = lower value 1 | locus YAL030W, strain snc1, stronger effect = lower value 0.99 | locus YBL061C, strain skt5, stronger effect = lower value 0.996 | locus YBR009C, strain hhf1, stronger effect = lower value 0.987 | locus YBR021W, strain FUR4, stronger effect = lower value 0.999 | locus YBR023C, strain chs3, stronger effect = lower value 0.997 | locus YBR171W, strain sec66, stronger effect = lower value 1 | locus YBR229C, strain ROT2, stronger effect = lower value 1 | locus YBR231C, strain swc5, stronger effect = lower value 1.01 | locus YBR279W, strain paf1, stronger effect = lower value 1 | locus YCL011C, strain gbp2, stronger effect = lower value 0.993 | locus YCL016C, strain dcc1, stronger effect = lower value 1 | locus YCL029C, strain bik1, stronger effect = lower value 1.01 | locus YCL061C, strain MRC1, stronger effect = lower value 1 | locus YCL069W, strain vba3, stronger effect = lower value 0.998 | locus YCR088W, strain abp1, stronger effect = lower value 0.995 | locus YDL005C, strain med2, stronger effect = lower value 0.996 | locus YDL035C, strain GPR1, stronger effect = lower value 0.998 | locus YDL040C, strain nat1, stronger effect = lower value 0.988 | locus YDL074C, strain BRE1, stronger effect = lower value 1.04 | locus YDL101C, strain DUN1, stronger effect = lower value 1.03 | locus YDL185W, strain tfp1, stronger effect = lower value 1.01 | locus YDL192W, strain arf1, stronger effect = lower value 0.992 | locus YDR001C, strain nth1, stronger effect = lower value 0.99 | locus YDR069C, strain doa4, stronger effect = lower value 0.991 | locus YDR101C, strain arx1, stronger effect = lower value 1.01 | locus YDR137W, strain rgp1, stronger effect = lower value 1.08 | locus YDR159W, strain sac3, stronger effect = lower value 0.983 | locus YDR162C, strain NBP2, stronger effect = lower value 1.02 | locus YDR195W, strain ref2 0.93 | locus YDR297W, strain sur2, stronger effect = lower value 0.999 | locus YDR318W, strain mcm21, stronger effect = lower value 1.01 | locus YDR334W, strain swr1, stronger effect = lower value 0.985 | locus YDR335W, strain msn5, stronger effect = lower value 0.999 | locus YDR388W, stronger effect = lower value 1.01 | locus YDR392W, strain spt3, stronger effect = lower value 0.914 | locus YDR502C, strain sam2, stronger effect = lower value 1.03 | locus YEL003W, strain gim4, stronger effect = lower value 0.991 | locus YEL037C, strain rad23, stronger effect = lower value 0.988 | locus YEL061C, strain CIN8 (second series), stronger effect = lower value 0.987 | locus YEL061C, strain CIN8, stronger effect = lower value 1.01 | locus YER015W, strain faa2, stronger effect = lower value 0.998 | locus YER016W, strain bim1, stronger effect = lower value 0.999 | locus YER110C, stronger effect = lower value 1.02 | locus YER111C, strain swi4, stronger effect = lower value 0.983 | locus YER155C, strain BEM2 (second series), stronger effect = lower value 0.988 | locus YER155C, strain BEM2, stronger effect = lower value 1 | locus YER167W, strain BCK2, stronger effect = lower value 0.993 | locus YFR010W, strain ubp6, stronger effect = lower value 0.992 | locus YGL078C, strain dbp3, stronger effect = lower value 1.02 | locus YGL086W, strain mad1, stronger effect = lower value 1.01 | locus YGL167C, strain pmr1, stronger effect = lower value 0.994 | locus YGL173C, strain kem1, stronger effect = lower value 1 | locus YGL227W, strain vid30, stronger effect = lower value 1 | locus YGL240W, strain doc1, stronger effect = lower value 0.978 | locus YGL248W, strain PDE1, stronger effect = lower value 1.02 | locus YGL253W, strain hxk2, stronger effect = lower value 1 | locus YGR078C, strain PAC10, stronger effect = lower value 1.02 | locus YGR135W, strain pre9, stronger effect = lower value 1.06 | locus YGR229C, strain SMI1, stronger effect = lower value 0.959 | locus YGR252W, strain gcn5, stronger effect = lower value 1.1 | locus YHR013C, strain ard1, stronger effect = lower value 0.981 | locus YHR027C, strain rpn1, stronger effect = lower value 0.998 | locus YHR030C, strain SLT2, stronger effect = lower value 1.05 | locus YHR079C, strain IRE1 (second series), stronger effect = lower value 1.02 | locus YHR079C, strain IRE1, stronger effect = lower value 1.04 | locus YHR094C, strain hxt1, stronger effect = lower value 1.01 | locus YHR129C, strain ARP1, stronger effect = lower value 1.01 | locus YHR142W, strain chs7, stronger effect = lower value 1.03 | locus YHR200W, strain rpn10, stronger effect = lower value 1.04 | locus YIL066C, strain RNR3, stronger effect = lower value 0.999 | locus YIL073C, strain SPO22, stronger effect = lower value 1.04 | locus YIL125W, strain kgd1, stronger effect = lower value 1.01 | locus YIR030C, strain dcg1, stronger effect = lower value 1 | locus YJL092W, strain hpr5, stronger effect = lower value 0.998 | locus YJL095W, strain BCK1 (second series), stronger effect = lower value 1 | locus YJL095W, strain BCK1, stronger effect = lower value 1.07 and 1.04 | locus YJL115W, strain asf1, stronger effect = lower value 0.997 | locus YJL129C, strain trk1, stronger effect = lower value 0.987 | locus YJL134W, strain LCB3, stronger effect = lower value 1.01 | locus YJL154C, strain vps35, stronger effect = lower value 1 | locus YJL164C, strain tpk1, stronger effect = lower value 0.995 | locus YJL166W, strain qcr8, stronger effect = lower value 1 | locus YJL168C, strain set2, stronger effect = lower value 1.01 | locus YJL187C, strain SWE1 (second series), stronger effect = lower value 1.04
